# Counter-ions that a name gives are not always drawn.
# System: TDF
# Assay: H1.0 immunofluorescence intensity relative to DMSO (% of DMSO); higher = stronger H1.0 induction, active = 120 or more
# Settings: concentration: 10 µM; 24 h
# Procedure, shortened: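 Using 384-well plates with 800 cells per well in RPMI plus 10% FBS, HCC1569 and TDF cells were exposed to compounds at 10 µM, in triplicate, for 24 h at 37 °C. Imaging of six fields per well at ×10 followed H1.0 and DAPI staining. The reported quantity, H1.0 nuclear intensity or cell number, is a median of replicates given as percent of the plate control, and HCC1569 values were smoothed for positional effects.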
# 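Further: TDF is a line of transformed human dermal fibroblasts of mesenchymal origin.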
row,SMILES,H1.0 immunofluorescence intensity
1,CN1CC(C(=O)NC2(C)OC3(O)C4CCCN4C(=O)C(Cc4ccccc4)N3C2=O)CC2c3cccc4[nH]cc(c34)CC21.CS(=O)(=O)O (centres undefined) [Dihydroergotamine methanesulfonate],90.1 (inactive)
2,S=C(NC1CCCCC1)N1CCC(c2cnc[nH]2)CC1 [Thioperamide maleate],99.8 (inactive)
3,CN1CC(NS(=O)(=O)N(C)C)CC2c3cccc4c3c(cn4C)CC21 (centres undefined) [Mesulergine],93.4 (inactive)
4,O=C1CSC(c2ccccc2Cl)c2cc(Cl)ccc2N1 (centres undefined),95.3 (inactive)
5,COc1ccc2c(c1OC)C(=O)OC2C1c2cc3c(cc2CCN1C)OCO3 (centres undefined),90.5 (inactive)
6,CC=C1CC(C)C(O)(CO)C(=O)OCC2=CCN3CCC(OC1=O)C23 (centres undefined) [Retrorsine],93.8 (inactive)
7,C[Se]CC(N)C(=O)O.Cl (centres undefined) [Se-(methyl)selenocysteine hydrochloride],99 (inactive)
8,CC(=O)OCC1=CC2C3C(C)(C)C3(OC(=O)Cc3ccccc3)CC(C)C2(O)C2C=C(C)C(=O)C2(O)C1 (centres undefined) [12-Deoxyphorbol 13-phenylacetate 20-acetate],105 (inactive)
9,CCCCCCC(=O)CCCCCCC=CCC(O)C(O)C(N)(CO)C(=O)O (centres undefined) [Myriocin],99.4 (inactive)
10,"CNC(=O)Oc1ccc2c(c1)C1(C)CCN(C)C1N2C (single isomer, unassigned; (-)) [(-)-Physostigmine]",96.7 (inactive)
11,CN(C)C(=O)Oc1cccc([N+](C)(C)C)c1.COS(=O)(=O)[O-],97.7 (inactive)
12,C=CCc1cc(OC)c2c(c1)OCO2 [Myristicin],104 (inactive)
13,COc1ccc(-n2nc(C(F)(F)F)cc2-c2ccc(Cl)cc2)cc1,87.5 (inactive)
14,"C[C@]12CC[C@@H](O)C[C@@H]1CC[C@@H]1[C@@H]2CC[C@]2(C)[C@@H](O)CC[C@@H]12 [5alpha-Androstane-3alpha,17beta-diol]",97.3 (inactive)
15,CN1CC(CNC(=O)OCc2ccccc2)CC2c3cccc4c3c(cn4C)CC21 (centres undefined) [Metergoline],118 (inactive)
16,CC(C)Oc1cccnc1N(C)C1CCN(Cc2ccc(I)cc2)CC1 [RBI-257 maleate],94.8 (inactive)
17,"O=[N+]([O-])c1ccc(O[C@@H]2O[C@H](CO)[C@@H](O)[C@H](O)[C@H]2F)c([N+](=O)[O-])c1 [2,4-Dinitrophenyl 2-fluoro-2-deoxy-beta-D-glucopyranoside]",86.5 (inactive)
18,CCN1CC2(COC)CCC(OC)C34C5CC6C(OC)CC7(OCOC7(C(O)C23)C14)C5C6OC (centres undefined) [Delcorine],99 (inactive)
19,CCC(C(=O)O)C1OC(C(C)C(O)C(C)C(=O)C(CC)C2OC3(C=CC(O)C4(CCC(C)(C5CCC(O)(CC)C(C)O5)O4)O3)C(C)CC2C)C(C)CC1C (centres undefined) [Narasin],112 (inactive)
20,CC(=O)NCCc1c[nH]c2ccccc12 [N-Acetyltryptamine],104 (inactive)

row,SMILES,H1.0 immunofluorescence intensity
1,CC1CCC2C(C)C3C(CC4C5CCC6CC(O)CCC6(C)C5CCC43C)N2C1 (centres undefined) [Demissidine],102 (inactive)
2,CN1C2CCC1CC(OC(=O)C(CO)c1ccccc1)C2 (centres undefined) [Hyoscyamine],97.8 (inactive)
3,Cl.NCC(O)c1cc(O)c(O)cc1F (centres undefined) [6-Fluoronorepinephrine hydrochloride],89.4 (inactive)
4,CN(C)C(=O)Oc1ccc[n+](C)c1.[Br-] [Pyridostigmine bromide],96.8 (inactive)
5,"CS(=O)(=O)O.Cc1c(C(=O)c2cccc3ccccc23)c2cccc3c2n1C(CN1CCOCC1)CO3 (stereo not drawn) [( R)-(+)-WIN 55,212-2 mesylate]",131 (active)
6,Cl.N[C@@H](CCl)C(=O)O [beta-Chloro-L-alanine hydrochloride],92.7 (inactive)
7,COc1cccc2c1cc([N+](=O)[O-])c1c(C(=O)O)cc3c(c12)OCO3 [Aristolochic acid A],98.4 (inactive)
8,O=C1CCCC2C3CCCN4CCCC(CN12)C34 (centres undefined) [Matrine],99.3 (inactive)
9,"CN1Cc2c(ccc3c2OCO3)C2C(O)Cc3cc4c(cc3C21)OCO4 (single isomer, unassigned; (+)) [(+)-Chelidonine]",193 (active)
10,"C[N+]1([O-])C2CC(OC(=O)C(CO)c3ccccc3)CC1C1OC12 (single isomer, unassigned; (-)) [(-)-Scopolamine N-oxide]",99.4 (inactive)
11,CC(C)C1C(=O)OC2CCN3CC=C(COC(=O)C(C)(O)C1(C)O)C23 (centres undefined) [Trichodesmine],93.2 (inactive)
12,"C/C(Nc1ccccc1)=C1\C(=O)NC(Cc2ccccc2)C1=O (centres undefined) [(3E)-3-(1-anilinoethylidene)-5-benzyl-2,4-pyrrolidinedione]",193 (active)
13,NC(=NN=Cc1ccc(-c2cccc([N+](=O)[O-])c2)o1)N[N+](=O)[O-] [ERK Inhibitor III],95.3 (inactive)
14,CC(=O)C1=C(O)C2C3c4c[nH]c5cccc(c45)CC3C(C)(C)N2C1=O (centres undefined) [Cyclopiazonic acid],100 (inactive)
15,CCCN1CCc2cccc3c2C1Cc1ccc(O)c(O)c1-3.Cl (stereo not drawn) [R(-)-Propylnorapomorphine hydrochloride],92.9 (inactive)
16,O=C(Oc1ccc([N+](=O)[O-])cc1)N1CCN(Cc2cccc(Oc3ccccc3)c2)CC1 [4-nitrophenyl 4-(3-phenoxybenzyl)-1-piperazinecarboxylate],101 (inactive)
17,CC(C)C1(NC(=O)C2C=C3c4cccc5[nH]cc(c45)CC3N(C)C2)OC2(O)C3CCCN3C(=O)C(Cc3ccccc3)N2C1=O (centres undefined) [Ergocristine],92.8 (inactive)
18,Cl.NC(=O)c1ccc(OCC(O)CN2CC=C(c3ccc(F)cc3)CC2)cc1 (centres undefined),96.4 (inactive)
19,CCCCC(C)C(OC(=O)CC(CC(=O)O)C(=O)O)C(CC(C)CCCCCCC(O)CC(O)C(C)N)OC(=O)CC(CC(=O)O)C(=O)O (centres undefined) [Fumonisin B2],97.3 (inactive)

# From the supplement of paper PMC7156485
